# Shown are actives, neighbours in structure and some others; about 1.5% of the full set was active somewhere.
# cardiac RTF act: cardiac RTF calcium sensitivity activators, primary screen, biochemical, IANBD-TnC fluorescence, EC20 calcium. Troponin I, cardiac muscle (Homo sapiens) + Troponin T, cardiac muscle (Homo sapiens) + …. IANBD-labeled TnC RTF fluorescence at EC20 calcium; 0% EC20 calcium, 100% full calcium. activation, % at 7.2 µM. 340,000 compounds, 0.24% hits;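 active means activation above the mean over all tested compounds plus 3 SD, cut at about 30% in these data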;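 further: rise in fluorescence read as greater calcium sensitivity of cardiac thin filaments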
# RTF Ca sens inh: cardiac RTF calcium sensitivity inhibitors, primary screen, biochemical, IANBD-TnC fluorescence, EC70 calcium; IANBD-labeled cardiac RTF, Ca2+ fluorescence; 340,000 compounds, 0.12% hits; inhibition, % at 7.15 µM; Troponin I, cardiac muscle (Homo sapiens) + Troponin T, cardiac muscle (Homo sapiens) + …;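 active means inhibition above the mean inhibition of all tested compounds plus 3 SD, cut at about 17% in these data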;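 further: assay run at fixed EC70 calcium of 1.6 mM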
# IDE inh: human IDE inhibitors in live cells, primary screen, fluorescence polarization, HEK cells, FAbetaB substrate; 320,000 compounds, 0.41% hits; FAbetaB cleavage; Insulin-degrading enzyme (Homo sapiens), P14735; inhibition, % at 5.59 µM;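 active means percent inhibition above the average of all tested compounds plus 3 SD, set per screening campaign, cut at about 16% in these data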;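 further: IDE supplied by intact live HEK cells; FP after avidin binding of uncleaved biotin substrate so inhibition keeps polarization high; 0% = DMSO wells and 100% = 60 µM reference IDE inhibitor Ii1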
# Target sequence (P14735 whole entry, looked up): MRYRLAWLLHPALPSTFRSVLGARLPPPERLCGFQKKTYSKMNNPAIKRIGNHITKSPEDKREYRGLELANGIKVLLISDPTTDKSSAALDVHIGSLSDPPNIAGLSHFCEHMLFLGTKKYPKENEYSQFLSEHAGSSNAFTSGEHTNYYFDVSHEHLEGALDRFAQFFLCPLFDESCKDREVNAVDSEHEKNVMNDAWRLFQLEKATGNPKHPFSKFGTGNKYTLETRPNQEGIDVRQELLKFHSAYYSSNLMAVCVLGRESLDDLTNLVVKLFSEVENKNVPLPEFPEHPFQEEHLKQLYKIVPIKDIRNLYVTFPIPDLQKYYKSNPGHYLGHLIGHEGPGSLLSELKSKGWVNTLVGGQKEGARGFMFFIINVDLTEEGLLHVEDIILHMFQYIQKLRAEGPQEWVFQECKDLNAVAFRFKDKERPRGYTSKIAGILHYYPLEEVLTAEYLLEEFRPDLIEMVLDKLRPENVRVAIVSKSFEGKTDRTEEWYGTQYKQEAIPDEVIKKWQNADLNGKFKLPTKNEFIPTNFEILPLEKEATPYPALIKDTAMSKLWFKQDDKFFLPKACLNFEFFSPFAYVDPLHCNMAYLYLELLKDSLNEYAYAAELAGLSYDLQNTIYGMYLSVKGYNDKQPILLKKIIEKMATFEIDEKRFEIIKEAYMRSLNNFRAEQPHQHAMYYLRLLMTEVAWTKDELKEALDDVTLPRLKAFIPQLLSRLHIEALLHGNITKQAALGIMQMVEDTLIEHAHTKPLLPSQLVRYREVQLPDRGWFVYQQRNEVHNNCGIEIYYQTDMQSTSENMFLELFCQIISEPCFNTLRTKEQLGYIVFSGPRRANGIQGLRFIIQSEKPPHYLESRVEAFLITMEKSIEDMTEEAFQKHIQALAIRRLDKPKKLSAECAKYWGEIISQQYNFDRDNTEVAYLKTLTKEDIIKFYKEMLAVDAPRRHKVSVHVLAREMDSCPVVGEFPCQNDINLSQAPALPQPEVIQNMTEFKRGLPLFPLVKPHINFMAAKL
# IDE cell activ: human IDE activators in live cells, primary screen, fluorescence polarization, HEK cells, FAbeta-B substrate | activation, % at 5.96 µM | FAbeta-B cleavage; 0% vehicle, 100% cell-free pure enzyme wells | 340,000 compounds, 0.073% hits | AID 493087, 2011;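 active means activation above the mean of all tested compounds plus 3 SD, set per screening campaign, cut at about 17% in these data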
# CRFR2-BP antag: antagonists of CRF-BP/CRF-R2 complex, primary screen, cell-based, HEK293, calcium dye fluorescence, uHTS | CRF-induced calcium fluorescence | inhibition, % at 11.8 µM | 350,000 compounds, 0.59% hits | AID 588475, 2011;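 active means inhibition of the ligand-induced calcium signal above about 50% at the single tested concentration, limit read from the data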
# CRFR2-BP ag: agonists of CRF-BP/CRF-R2 complex, primary screen, cell-based, HEK293, calcium dye fluorescence, uHTS. activation, % at 13.2 µM. AID 588473, 2011. calcium dye fluorescence (FLIPR); percent of saturating CRF peptide response. CRF-binding protein / CRF receptor 2 complex (human). 350,000 compounds, 0.46% hits;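 active means activation of at least 50%, plus an integration ratio under a set limit after plate pattern correction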;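 further: plate controls were neutral control wells without compound for no effect and CRF at EC100 for full effect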
# * hit, by the source's call; i = inactive; . = no result shown.
SMILES,cardiac RTF act,RTF Ca sens inh,IDE inh,IDE cell activ,CRFR2-BP antag,CRFR2-BP ag
O=C1CCN2C=Nc3cccc4ccc1c2c34,703*,i,-21,41*,-334,598
COc1ccccc1C/C(N)=N/OC(=O)COc1cc(C)cc(C)c1C,-5,4,2,2,-2,11
CCCS(=O)(=O)N1CCC(C(=O)NCCCOC)CC1,1,-21,8,-1,8,0
COc1ccccc1NS(=O)(=O)c1cc(NC(=O)c2sccc2C)ccc1N1CCOCC1,-6,16,-2,8,11,0
CC(C)CCn1nnnc1CN1CCN(c2ccccc2)CC1,-4,2,1,18*,-3,2
COc1ccc(CNC(=O)C2CCN(S(=O)(=O)c3ccc(N4CCCC4=O)cc3)CC2)cc1,.,.,.,.,-14,-1
CN1C(=O)NC(c2ccccc2[N+](=O)[O-])C2=C1CCCC2=O (stereo unspecified),38*,-64,-1,6,1,12
Cc1ccc(-n2[nH]c(C)c(/C=N/Nc3ccc([N+](=O)[O-])cc3[N+](=O)[O-])c2=O)cc1C,-6,-1,-6,5,85*,31
CC(C)[C@H](NC(=O)OC(C)(C)C)C(=O)N/N=C/c1ccc2nccnc2c1,2,-4,6,5,92*,3
C=CCC[C@H](Cc1ccc(F)cc1)C(=O)OC[C@@H](Cc1c[nH]c2ccccc12)NC(=O)[C@@H](CC=C)CC(=O)N[C@@H](CO)Cc1ccccc1,-1,-3,-6,5,2,0
COc1c(C(=O)Nc2ccc3[nH]c(=O)[nH]c3c2)cc2ccccc2c1Br,8,-2,-3,20*,18,-1
Cc1ncc([N+](=O)[O-])n1CC(=O)Nc1ccc(F)cc1F,-3,-2,-3,3,3,0
CS(=O)(=O)C1=NSC2=NC(=O)/C(=C\c3ccc(OC(=O)c4ccco4)c(Br)c3)C(=N)N21,4,-8,13,-36,-32,23
CNC[C@@H](CC1CCCCC1)NC[C@H](CC(C)C)NCCc1cccc(C(F)(F)F)c1,4,-6,3,21*,-47,18
O=C(CCN1C(=O)/C(=C/c2ccco2)SC1=S)Nc1ccc(O)cc1C(=O)O,0,-7,.,-3,-12,5
Cc1cc(C)cc(-n2c(C)cc(/C=C3\C(=N)N4N=C(CC(C)C)SC4=NC3=O)c2C)c1,1,4,3,5,-20,60*
CCOC(=O)C1CCN(C(=O)c2ccc(C)c(S(=O)(=O)N3CCCC3)c2)CC1,2,-7,9,9,2,-1
CCN(C(=O)c1c([N+](=O)[O-])cnn1C)c1ccccc1,.,.,.,.,15,-1
Cc1ccc(S(=O)(=O)/N=C2/NC(=O)/C(=C/c3ccccc3)S2)cc1,-2,3,-3,-1,115*,-2
Nc1c(C(=O)N2CCOCC2)sc2nc3c(cc12)CCCC3,-4,-13,-1,-2,-4,-1
COC(=O)C1=C(C)N(Cc2ccccc2)C(=NCc2cccc(Cl)c2)N[C@H]1c1cccc(F)c1,4,-8,3,18*,-30,3
COc1ccc(CCNC(=O)C2CCC(=O)N(CC3CCCCC3)C2)cc1 (stereo unspecified),-4,-3,.,-2,-5,3
CCCCn1c(N)c(N(CC(C)C)C(=O)Cc2ccc(S(=O)(=O)N3CCOCC3)s2)c(=O)[nH]c1=O,25,-37,.,-5,-53,54*
CCCCCOC(=O)CSc1nnc(-c2cc(OC)c(OC)c(OC)c2)o1,2,-1,-2,2,-3,1
O=c1c2c(C(F)(F)F)cc(C(F)(F)F)nc2[nH]n1-c1ccccc1,1,-2,0,-5,12,-1
SMILES,cardiac RTF act,RTF Ca sens inh,IDE inh,IDE cell activ,CRFR2-BP antag,CRFR2-BP ag
Cn1c(SCC(=O)NC2CCCCC2)nnc1C(F)(F)F,.,.,.,.,8,-2
O=C(NCc1ccco1)c1cccc2c1C(=O)c1ccc(/C=C/c3ccccc3)cc1S2(=O)=O,-2,2,8,-6,-1,2
C=CCn1c(SCC(=O)NC2(C)CCS(=O)(=O)C2)nc2ccccc21 (stereo unspecified),7,-5,7,1,-4,0
O=[N+]([O-])c1cccc(C=NNc2ccc3ccccc3n2)c1O,-6,2,.,5,78*,-1
CCOC(=O)c1c(-c2ccccc2)csc1NC(=O)/C(C#N)=C/c1ccc(O)c(OC)c1,47*,-56,0,-135,-216,198*
COc1cc(OC)cc(C(=O)N(Cc2ccco2)c2c(N)n(Cc3ccccc3)c(=O)[nH]c2=O)c1,31*,-50,.,2,-2,-1
CC1=C(C(=O)N(C)C)CC(CC(=O)NC2CCCCC2)C(=O)N1Cc1ccccc1 (stereo unspecified),.,.,.,.,-9,3
CC(NCC(=O)Nc1ccccc1C(=O)NC1CC1)c1cccc(Cl)c1 (stereo unspecified),3,-11,.,-1,66*,0
NC(CO)c1cn([C@@H](CCC(=O)O)C(=O)N2CCNCC2)nn1 (stereo partly specified),0,-4,1,22*,-8,-2
CCOc1ccc2nc(SC3CC(=O)N(c4ccc(OC)cc4OC)C3=O)sc2c1 (stereo unspecified),-1,6,0,-14,-5,3
C[n+]1ccccc1/C=C1\Sc2ccccc2N1CCO,4,-11,6,1,9,7
CCOC(=O)c1cc(-c2ccccc2)sc1NC(=O)c1ccc(OC)cc1,.,.,-5,.,-21,2
COc1cc(OC)cc(C(=O)NCCCCc2ccccc2)c1,-4,-2,1,-1,11,-1
O=C1c2cccc3c([N+](=O)[O-])ccc(c23)C(=O)N1c1ccccn1,-2,4,2,-8,60*,7
CCOC(=O)c1c(NC(=O)COC(=O)c2cnccn2)sc(C)c1C,-5,-3,0,2,5,-1
COc1ccc(/C=C2\SC(c3ccc(C)cc3)=NC2=O)cc1OC,20,-28,1,-30,-137,132*
O=C(CCCN1C(=O)/C(=C\c2ccccc2)SC1=S)N1CCOCC1,1,9,2,-2,7,-3
CCOc1ccc(NC(=O)/C(C#N)=C/c2ccc(N3CCCC3)c(C)c2)cc1,67*,-51,4,-9,-135,119*

# Screening data: PubChem BioAssay, several laboratories
